Assay outcomes: PubChem BioAssay, National Center for Advancing Translational Sciences (NCATS)
Compounds with a hit are over-represented: about 1.3% of the library has one in this group of screens.
DNA Pol III inh – DNA polymerase III holoenzyme inhibition; reconstituted DNA polymerase III holoenzyme replication, biochemical; hit rate 0.25% among 71,000; Potency, µM (highest dose often 57.1 µM), without a hit: at the top dose activity change, negative = inhibition; AID 603; also: potency is read from the fitted curve at half-maximal effect; % is scaled to controls: 0 for no effect and ±100 for the full control effect
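Reconstituted *E. coli* holoenzyme (0.35 nM Pol III, 1 nM beta, 154 nM SSB, 2 nM primase) was preincubated with compound for 15 min at RT. Synthesis on 1.4 nM ssM13Gori ran 35 min, then was stopped with PicoGreen/EDTA and read as dsDNA fluorescence.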
USP2a inh – inhibitors of human ubiquitin-specific protease USP2a; O75604; USP2a enzymatic assay, qHTS inhibition; Potency, µM (doses to about 38.3 µM), without a hit: at the highest dose activity change, negative = inhibition, most hits filed as inhibitors; hit rate 0.1% among 60,000; AID 927; also: potency is read from the fitted curve at half-maximal effect; nearly all actives have a fitted effect of over 60% in size
Target sequence (O75604 whole entry, looked up): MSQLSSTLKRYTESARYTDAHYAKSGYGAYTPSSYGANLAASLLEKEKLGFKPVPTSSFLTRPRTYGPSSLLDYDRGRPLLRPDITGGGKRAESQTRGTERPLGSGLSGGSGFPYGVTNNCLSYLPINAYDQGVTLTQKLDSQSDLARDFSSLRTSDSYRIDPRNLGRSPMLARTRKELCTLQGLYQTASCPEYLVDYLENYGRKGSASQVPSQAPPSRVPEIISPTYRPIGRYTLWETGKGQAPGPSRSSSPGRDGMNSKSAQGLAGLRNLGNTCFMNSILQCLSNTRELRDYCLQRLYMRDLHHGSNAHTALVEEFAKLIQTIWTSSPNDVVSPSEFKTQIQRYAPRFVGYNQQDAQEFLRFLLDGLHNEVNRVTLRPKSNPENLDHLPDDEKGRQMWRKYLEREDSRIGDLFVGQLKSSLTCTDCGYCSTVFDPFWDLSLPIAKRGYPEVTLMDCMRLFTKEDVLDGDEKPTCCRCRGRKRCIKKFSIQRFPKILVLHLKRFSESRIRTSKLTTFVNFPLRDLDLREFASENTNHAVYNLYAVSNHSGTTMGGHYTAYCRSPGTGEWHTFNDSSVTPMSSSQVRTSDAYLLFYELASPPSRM
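20 nM USP2 core + cpd, 30 min RT; add 20 nM Ub-PLA2/20 uM NBD C6-HPC; read Ex460/Em535 at 0 h and 2.5 h. Normalized to NEM; qHTS curve fit/classification.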
ERK AVP block – blocks ERK signaling stimulated by vasopressin; Potency, µM (top dose mostly 57.5 µM), inactives show top-dose activity, negative = inhibition, actives largely listed as inhibitors; HEK293-V1b, vasopressin-stimulated pERK AlphaScreen; hit rate 0.99% among 72,000; also: potency is read from the fitted curve at half-maximal effect; % is scaled to controls: 0 for no effect and ±100 for the full control effect; nearly all actives have a fitted effect of over 55% in size
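Phosphorylated ERK1/2 detected via AlphaScreen bead proximity in lysates of V1b-expressing HEK293 cells given 25 nM vasopressin for 5 min after 30 min compound exposure (37 °C). AC50 from Hill equation; basal DMSO 0%, vasopressin 100%.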
BRCT inh red – disrupts BRCA1 BRCT binding to phosphoprotein, red fluorophore readout | Potency, µM (series often up to 76.9 µM), for inactives: top-dose activity change, negative = inhibition, most hits filed as inhibitors | P38398 | AID 892 | BRCT-phosphopeptide binding, red fluorescence polarization | hit rate 0.03% among 75,000; also: % is scaled to controls: 0 for no effect and ±100 for the full control effect
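Rhodamine-labelled pBACH1 10-mer (100 nM) bound to BRCT domain (100 nM) at pH 7.3; compounds incubated 12 min room temperature, polarization read. Free peptide defines full inhibition; unlabelled decapeptide titrated as control.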
TsaE inh – displaces an ADP probe from E. coli YjeE (TsaE); P0AF67; purified YjeE enzyme, qHTS inhibition assay; Potency, µM; hit rate 0.05% among 71,000
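Fluorescence polarization of a BODIPY Texas Red–ADP probe (2 uM) bound to purified YjeE (10 uM) was read after 15 min room-temperature incubation with compounds. Loss of polarization marks inhibitors; ADP serves as titrated control.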
BRCT PPI green – inhibitors of human BRCA1 BRCT-phosphoprotein interaction (green fluorophore) | P38398 | BRCA1 BRCT-phosphopeptide binding, green fluorescence polarization | Potency, µM (titrated, usually from 76.9 µM), for the others: at the top dose activity change, negative = inhibition, most hits filed as inhibitors | hit rate 0.05% among 75,000;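 also: potency is read from the fitted curve at half-maximal effect; plate controls were peptide without protein for full effect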
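Compounds were incubated for 12 min at room temperature with a complex of 100 nM fluorescein-tagged pBACH1 decapeptide and 250 nM His-tagged BRCT protein. Buffer was phosphate pH 7.3 with EDTA, DTT and Tween 20. Disruption of binding lowers the polarization signal.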
An asterisk follows results filed as active; i = inactive; ? = inconclusive; nt = no result shown; ! = not confirmed by another sample; [ ] = another dose, or the depositor's remark. Calls follow the shape of the dose curve; as a rule, active = well fitted curve in the direction sought with a large enough effect; inconclusive = small, poorly fitted or top-dose-only effect, or another doubt; inactive = no such curve, though single readings can be large; an effect the other way counts as inactive or inconclusive.

SMILES	DNA Pol III inh	USP2a inh	ERK AVP block	BRCT inh red	TsaE inh	BRCT PPI green
O=C(CSc1nc2ccccc2[nH]1)Nc1ccc2c(c1)OCCO2	-10.7%	9.6%	31.6µM*	2.1%	i	-1.1%
COc1ccc(CNc2ncnc3ccc(-c4ccccc4C#N)cc23)c(OC)c1	-0.1%	133.0%	-13.7%	-1.4%	i	-1.8%
Cc1ccc(-c2[nH]nc3c2C(c2cccnc2)C(C#N)=C(N)O3)cc1 (centres undefined)	-0.1%	8.3%	12.6µM*	0.3%	i	1.9%
CC(=O)N1CCN(c2ccc(Nc3ncnc4c3oc3ccccc34)cc2)CC1	-2.3%	6.0%	20µM*	-1.4%	i	-2.7%
CCOc1ccc(-c2cc(CCCC(=O)NCc3cccnc3)no2)cc1	0.1%	nt	12.6µM*	-0.3%	i	-0.2%
CCc1nc(SCC(=O)N2CCN(C(=O)c3ccco3)CC2)c2c3c(sc2n1)CCCC3	-0.1%	15.6%	20µM*	-0.5%	i	5.7%
Cc1cccc(CNc2ncnc3ccc(-c4ccc(C(=O)N(C)C)cc4)cc23)c1	-5.8%	66.2%	20µM*	-1.4%	i	6.1%
N#Cc1nc(-c2ccc(F)cc2)oc1NCc1cccc2c1OCO2	-1.7%	nt	7.94µM*	-1.6%	i	-2.6%
Cc1cccc(NS(=O)(=O)c2ccc(Cl)c(C(=O)O)c2)c1	nt	nt	nt	0.6%	nt	-0.7%
c1ccc2c(c1)oc1c(Nc3ccc(CN4CCOCC4)cc3)ncnc12	0.6%	13.2%	20µM*	0.3%	i	-6.4%
O=C(Nc1ccc(-n2nncc2-c2ccco2)cc1)c1cc2ccccc2oc1=O	12.6µM*	19.5%	-15.1%	1.5%	i	-1.2%
CC(=O)Nc1cccc(Cn2cccn2)c1	-11.0%	-5.5%	-12.7%	1.3%	i	1.1%
O=C(Nc1cccc2ccccc12)OC1C=CS(=O)(=O)C1 (centres undefined)	-1.9%	15.4%	10µM*	-0.8%	i	2.2%
Oc1c(CN2CCN(c3ccccn3)CC2)cc(Cl)c2cccnc12	-4.7%	31.2%	31.6µM*	1.5%	i	-3.3%
C=C(C)CSC1=C(C#N)C(c2ccccc2Cl)CC(=O)N1 (centres undefined)	-2.9%	nt	20µM*	-1.3%	i	-0.7%
COc1cccc(NC(=O)/C=C\c2ccc(Cl)cc2)c1	-5.4%	nt	31.6µM*	1.6%	i	-1.2%
CC(C)(C)[C@@]1(O)CCN2C[C@@H]3c4ccccc4CCc4cccc(c43)[C@@H]2C1	-6.2%	22.0%	13.5%	1.5%	i	0.9%
C[C@@H]1C(=O)O[C@H]2[C@@H](O)[C@@]34[C@H]5C[C@H](C(C)(C)C)[C@@]36[C@H](OC(=O)[C@@H]6O)O[C@@]4(C(=O)O5)[C@@]12O	-6.5%	nt	nt	nt	i	nt
COC(=O)Cc1c(C)c2cc(Cl)c(OC(=O)c3ccco3)cc2oc1=O	-7.9%	2.6%	12.6µM*	-0.1%	i	-1.5%
CC1=C(C(=O)OCCOC(C)C)C(c2cccnc2)C2=C(CCCC2=O)N1 (centres undefined)	-0.6%	5.5%	-6.5%	-0.4%	i	-2.1%
CCc1nc(Nc2ccc(N3CCN(C(C)=O)CC3)cc2)c2oc3ccccc3c2n1	-7.2%	40.5%	31.6µM*	-0.3%	i	1.9%
CCC[C@@H]1O[C@@H]2C[C@@H]3[C@@H]4CCC5=CC(=O)C=C[C@@]5(C)[C@H]4[C@H](O)C[C@@]3(C)[C@@]2(C(=O)CO)O1	-6.9%	nt	nt	nt	i	nt
Cc1ccc2c(c1)[nH]c1c(N3CCN(Cc4ccccc4)CC3)ncnc12	-7.4%	28.7%	15.8µM*	-1.4%	i	-0.4%
COc1ccccc1CNc1ncnc2ccc(-c3ccccc3C#N)cc12	14.7%	217.5%	25.1µM*	0.7%	i	-1.3%
CN(C(=O)c1ccccc1C(=O)O)C1CC(C)(C)NC(C)(C)C1	-9.2%	nt	nt	-4.4%	i	-8.5%
SMILES	DNA Pol III inh	USP2a inh	ERK AVP block	BRCT inh red	TsaE inh	BRCT PPI green
COC(=O)Cc1c(C)c2ccc(OC(=O)c3ccco3)cc2oc1=O	-4.9%	0.9%	3.98µM*	-0.2%	i	0.1%
CCOc1cc(C2C(C#N)=C(N)Oc3n[nH]c(-c4ccccc4)c32)ccc1O (centres undefined)	5.0%	?	15.8µM*	-1.7%	i	0.2%
CCc1c(C#N)c(N)nc(SCC(=O)OCc2ccccc2)c1C#N	1.3%[11.4 µM]	5.4%[7.66 µM]	31.6µM*	0.7%	i	-0.2%
COc1cccc(N2CCN(C(=O)c3ccc4nc(N5CCCCC5)sc4c3)CC2)c1	-2.8%	nt	25.1µM*	0.7%	i	1.4%
CC1CCCN(c2ccc(C(=O)NCc3cccs3)cn2)C1 (centres undefined)	-5.4%	2.7%	15.8µM*	-0.7%	i	-3.6%
CC(C)[C@@H]1NC(=O)[C@H](CCCCN)NC(=O)[C@H](Cc2c[nH]c3ccccc23)NC(=O)[C@H](Cc2ccc(O)cc2)NC(=O)[C@H](C)N(C)C(=O)[C@H](Cc2ccccc2)NC1=O	6.0%	9.7%	-21.8%	-0.8%	i	-2.7%
CCN(CC)CC[n+]1ccc2c(C)c3[nH]c4ccccc4c3c(C)c2c1	3.98µM*	nt	4.8%[11.5 µM]	0.4%[15.4 µM]	i	-6.2%[15.4 µM]
Cc1cccc(NC(=O)C2CCN(S(=O)(=O)c3cccc4cccnc34)CC2)n1	1.1%	nt	10µM*	-0.8%	i	-0.2%
Cn1c(SCc2cccnc2)nc2cccnc21	-9.1%	5.01µM*	-16.8%	-1.0%	i	0.0%
COc1ccc(C2CC(C(F)(F)F)n3nc(C(=O)NCc4c(C)nn(C)c4C)c(Cl)c3N2)cc1 (centres undefined)	-5.5%	nt	21.5%	-1.3%	i	-1.8%
O=C(Nc1ccc(-n2nncc2-c2ccco2)cc1)c1cccc(F)c1	1.0%	30.7%	?	-0.1%	i	-2.1%
Nc1nc2c(c(=O)[nH]1)CN(CCCN1CCOCC1)CN2	-5.9%[11.4 µM]	nt	-5.8%[11.5 µM]	0.2%[15.4 µM]	i	-1.0%[15.4 µM]
CN1CCC(CNC(=O)c2ccc(Cc3nc4ccccc4[nH]3)cc2)CC1	nt	nt	nt	-1.5%	nt	-0.4%
O=C(C1CCN(S(=O)(=O)c2cccc3cccnc23)CC1)N1CCN(c2ccc(Cl)cc2)CC1	4.4%	nt	7.94µM*	-0.6%	i	0.5%
COC(=O)Cc1c(C)c2ccc(OCC(=O)N3CCOCC3)cc2oc1=O	-4.9%	-1.4%	-25.5%	-0.9%	i	-3.7%
Cc1nc(NCCCn2ccnc2)c2ccccc2n1	1.3%	-10.9%	0.5%	1.0%	i	-2.6%
N#CC1=C(N)Oc2n[nH]c(-c3ccccc3)c2C1c1cccnc1 (centres undefined)	-4.9%	2.7%	24.3%	-2.1%	i	-0.5%
CCN(CC)CCn1c(=S)[nH]c2ccccc2c1=O	-11.7%[11.4 µM]	-3.5%[7.66 µM]	4.4%	-0.1%	i	0.3%
